Only some compounds are listed: those with a hit (about 1.5% of all), similar ones and a draw of the others.
DAGLB inhibitor: blocks human DAGLB lipase activity; inhibition, % at 5.17 µM; HEK293T DAGLB membrane lysate, EnzChek fluorogenic substrate; 340,000 tested, 0.059% active; Q8NCG7; in the data active = inhibition above about 34%;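 also: 0% = enzyme with vehicle and 100% = wells lacking enzyme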
ANO1 block: mouse TMEM16A channel inhibition, primary screen; Q8BHY3; HEK293 TMEM16A/YFP iodide influx fluorescence, ionomycin; normalized B-score (activity score, 25-100; higher = stronger inhibition) at 10 µM; 310,000 tested, 1.2% active; AID 588511;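 active = ratio plate-corrected score three or more library SD toward inhibition, starting fluorescence score within five deviations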;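 also: score derived from kinetic fluorescence span divided by baseline fluorescence per well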
Target sequence (Q8BHY3 whole entry, looked up): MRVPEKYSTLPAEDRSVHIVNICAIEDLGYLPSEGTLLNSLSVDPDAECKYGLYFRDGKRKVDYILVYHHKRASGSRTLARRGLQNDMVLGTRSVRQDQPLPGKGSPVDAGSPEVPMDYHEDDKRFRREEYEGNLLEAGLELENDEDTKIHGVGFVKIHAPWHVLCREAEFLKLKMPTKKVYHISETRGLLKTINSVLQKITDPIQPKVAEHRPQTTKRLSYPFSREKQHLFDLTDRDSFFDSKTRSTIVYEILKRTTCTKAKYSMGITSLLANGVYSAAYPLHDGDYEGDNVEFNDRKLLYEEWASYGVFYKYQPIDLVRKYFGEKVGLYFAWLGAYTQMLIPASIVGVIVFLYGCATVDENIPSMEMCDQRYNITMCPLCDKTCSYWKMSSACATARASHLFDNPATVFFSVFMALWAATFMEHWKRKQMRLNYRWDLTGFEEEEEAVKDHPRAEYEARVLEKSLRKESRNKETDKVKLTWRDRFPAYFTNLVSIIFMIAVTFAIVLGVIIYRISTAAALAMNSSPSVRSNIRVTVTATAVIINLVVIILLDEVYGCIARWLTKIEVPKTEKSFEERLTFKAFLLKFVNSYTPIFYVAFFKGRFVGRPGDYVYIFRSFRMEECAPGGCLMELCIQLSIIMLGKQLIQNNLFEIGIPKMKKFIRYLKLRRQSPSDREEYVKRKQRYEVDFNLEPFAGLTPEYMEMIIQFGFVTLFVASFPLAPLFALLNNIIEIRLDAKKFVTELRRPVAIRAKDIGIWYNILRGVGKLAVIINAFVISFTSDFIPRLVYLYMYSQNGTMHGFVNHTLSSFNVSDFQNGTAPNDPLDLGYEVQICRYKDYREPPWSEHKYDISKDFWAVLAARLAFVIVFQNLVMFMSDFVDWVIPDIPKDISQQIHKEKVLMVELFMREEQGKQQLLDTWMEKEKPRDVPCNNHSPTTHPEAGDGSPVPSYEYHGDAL
iPSC survival up: enhancers of human iPSC single-cell survival; survival enhancement, % at 20 µM; hiPSC single-cell survival, ATPlite luminescence; 100% = ROCK inhibitor wells, 0% = DMSO; 360,000 tested, 0.044% active; in the data active = survival enhancement above about 18%;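 also: cells exposed to compounds for 16 hours before the ATP read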
TMEM16A act: activates or potentiates the mouse TMEM16A chloride channel; HEK293 TMEM16A/YFP-H148Q/I152L, iodide quench fluorescence; stronger effect = lower value; B-score at 10 µM; 340,000 tested, 0.3% active; AID 623877;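 active = fluorescence-ratio B-score plate-corrected deviation score at least 3 library SD below zero, with starting fluorescence score within 5 deviations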;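 also: channel opened by trigger with iodide after compound preincubation; score built on the fluorescence ratio of max minus min over baseline; more negative score means more quench and so TMEM16A activation or potentiation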
ABCB6 inh MLPCN: blocks the human ABCB6 transporter | K562-ABCB6 porphyrin accumulation, flow cytometry, 1 h; stronger effect = lower value | fluorescence ratio to DMSO, % at 10 µM | 360,000 tested, 0.19% active;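 active = fluorescence ratio to DMSO below 75%, the collection mean minus 3 SD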;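 also: signal is porphyrin accumulated inside mitochondria; 100% equals median channel fluorescence of DMSO control wells; lower ratio means ABCB6 inhibition with less porphyrin fluorescence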
* marks the source's active call; other numbers are inactive results; i = inactive; · = not tested or not shown.

SMILES | DAGLB inhibitor | ANO1 block | iPSC survival up | TMEM16A act | ABCB6 inh MLPCN
O=C(CSc1nnc(-c2ccccc2)c2ccccc12)NCC1CCCO1 (stereo unspecified) | -3.3 | i | 0.3 | -6.82* | 100.0
O=C(CCc1ccc(S(=O)(=O)N2CCOCC2)cc1)Nc1nc(COc2ccccc2)cs1 | -3.8 | 25* | -2.7 | i | 97.0
CCCCc1c(Cc2ccccc2)ncn1CCc1ccccc1OC | · | · | 0.3 | · | 117.0
O=[N+]([O-])c1ccc(NC(=S)NCc2ccc(F)cc2)cc1 | -2.2 | 25* | -0.4 | -5* | 96.0
CCCCCOc1ccc(Br)cc1/C(C)=N/NC1=NCCN1 | -4.1 | i | -5.6 | i | 85.0
CCCS(=O)(=O)NC(=O)C1(C)CCCN(C(=O)c2ccccc2)C1 (stereo unspecified) | · | · | -1.2 | · | 101.0
O=C(C1CCC(CNS(=O)(=O)c2ccc(F)cc2)CC1)N1CCOCC1 (stereo unspecified) | -1.7 | i | 1.7 | i | 99.0
Cc1cc(C)cc(C(=O)NCC(=O)OCC(=O)Nc2ccc(C)cc2Br)c1 | -1.1 | i | -0.3 | -4.64* | 100.0
O=C(NCc1ccc(Cl)cc1)c1ccc(CNc2c(N3CCOCC3)c(=O)c2=O)cc1 | 2.2 | i | -0.2 | i | 90.0
CCCc1nc(NCC2CCCO2)c2nnn(Cc3ccccc3)c2n1 (stereo unspecified) | -0.4 | i | -0.1 | -4.92* | 102.0
Cc1c(Cc2ccccc2)c(=O)oc2cc(OC(C)C(=O)NCC3CCC(C(=O)O)CC3)c(Cl)cc12 (stereo unspecified) | -1.1 | i | -2.5 | i | 100.0
NC(=O)C1CCCN(C(=O)c2ccc(S(=O)(=O)N3CCCCCC3)cc2)C1 (stereo unspecified) | 1.7 | · | 0.3 | -13.4* | 94.0
COc1cc2nc(CN3CCN(S(=O)(=O)c4ccc(Cl)cc4)CC3)[nH]c(=O)c2cc1OC | -3.0 | i | -0.3 | -38.6* | 95.0
CCNc1nc(C)nc2c1oc1ccccc12 | -1.5 | i | -2.1 | i | 67.0*
COc1ccc(CN2CCC[C@]3(N[C@H](c4ccc(C)cc4)[C@@H]4C(=O)N(Cc5ccccc5)C(=O)[C@@H]43)C2=O)cc1 | -4.0 | · | -0.9 | · | 98.0
COc1ccccc1N1CCN(C(=O)c2ccc(-c3nc4ccccc4s3)o2)CC1 | 12.9 | · | -0.1 | i | 99.0
COc1ccc(-c2nn(-c3ccccc3)cc2C(=O)N2CCN(C(=O)c3ccco3)CC2)cc1 | 0.3 | · | -1.3 | i | 93.0
CCCSc1nnc(N2C(=O)C(O)=C(C(=O)c3ccco3)C2c2ccccc2F)s1 (stereo unspecified) | 6.6 | i | -0.1 | -4.77* | 108.0
CC1(C)CC2CC(C)(CN2S(=O)(=O)c2ccc(C(=O)Nc3cccc(S(=O)(=O)N4CCOCC4)c3)cc2)C1 (stereo unspecified) | -1.7 | i | -3.1 | i | 94.0
O=S(=O)(NCc1ccccc1Cl)c1ccc(-n2cccn2)cc1 | -0.5 | i | -0.2 | i | 100.0
CCCCN(CCCNC(=O)c1c(C)cc(=O)oc1C)c1ccccc1 | -1.0 | i | 2.2 | i | 90.0
CCOC(=O)C1=CCN(S(=O)(=O)c2cccc(Cl)c2)C1c1ccc(Br)cc1 (stereo unspecified) | · | · | -1.0 | · | 95.0
Cc1ccc(SCCNC(=O)/C=C/c2ccccc2Cl)cc1 | -11.3 | 25* | 0.9 | i | 93.0
O=C(NCc1ccccn1)c1coc(=O)c(Br)c1 | -2.0 | 100* | -1.8 | i | 92.0
COC(=O)Cc1nnc(NC(=O)c2ccccc2)s1 | 1.5 | i | 0.7 | i | 98.0
SMILES | DAGLB inhibitor | ANO1 block | iPSC survival up | TMEM16A act | ABCB6 inh MLPCN
Cc1c(CCOC(=O)CC23CC4CC(CC(C)(C4)C2)C3)sc[n+]1CC(=O)c1ccccc1 | 3.7 | 100* | -0.5 | i | 94.0
O=C(Nc1cccc(C(=O)N2CCN(Cc3ccccc3)CC2)c1)c1ccccc1 | -1.6 | i | -0.4 | i | 91.0
C=C1C(=O)O[C@@H]2[C@H]1CC[C@H](C)[C@]1(O)CCC(=O)[C@@]21C | 1.5 | i | -0.2 | i | 100.0
Oc1ccc(-c2n[nH]c(C(F)(F)F)c2-c2ccccc2)c(O)c1 | · | 100* | -0.4 | i | 106.0
CCC(=O)N1c2ccc(S(=O)(=O)N3CCN(CC)CC3)cc2CC1C (stereo unspecified) | -2.5 | i | -0.4 | i | 100.0
CC(=O)Nc1ccc(NC(=O)COC(=O)c2ccc(S(=O)(=O)N(C)c3ccccc3)cc2)cc1 | 0.4 | · | -0.5 | · | 104.0
O=S(=O)(c1ccc(S(=O)(=O)N(Cc2ccco2)Cc2ccccc2Cl)cc1)N1CCCC1 | -3.7 | i | -0.2 | -12.5* | 102.0
O=C(/C=C/c1ccccc1)NNC(=O)C1CC1 | -0.4 | i | -2.3 | i | 65.0*
Cc1c(P(=O)(c2ccccc2)c2ccccc2)c2ccccc2n1C | · | · | 0.1 | · | 104.0
O=[N+]([O-])c1c(Nc2ccccc2O)cc(Cl)c2nonc12 | 15.6 | 100* | 7.1 | i | 89.0
Cc1noc(C)c1NC(=O)N(C)C[C@@H]1Oc2ncc(Br)cc2C(=O)N([C@H](C)CO)C[C@@H]1C | -2.0 | · | 0.1 | · | 101.0
CCc1ccc(OCCNC(=O)c2ccccc2SCc2ccc(F)cc2)cc1 | -10.5 | i | 1.7 | i | 94.0
COc1ccc(N(CC(=O)Nc2ccc(C)cc2)S(=O)(=O)c2c(C)noc2C)cc1 | -5.9 | i | -0.2 | i | 93.0
O=S(=O)(c1cccs1)N1CCN(CC(O)COc2cc(Cl)ccc2Cl)CC1 (stereo unspecified) | -1.9 | 25* | -3.0 | -14.5* | 81.0
CCOc1ccccc1NC(=O)C(OC(=O)c1ccc(O)cc1)c1ccccc1 (stereo unspecified) | -3.9 | 25* | 1.4 | i | 97.0
CCCCCC(=O)Cc1cc(O)cc2c1C(=O)Oc1cc(O)c(C(=O)O)c(CCCCC)c1O2 | · | 25* | · | · | ·
Clc1ccccc1OCCn1cnc2ccccc21 | -0.2 | i | 0.3 | i | 101.0
CCCN(CCC)C(=O)Cn1c(=O)c2ccccc2n2c(=S)sc(-c3ccccc3C)c12 | 4.1 | i | -0.5 | -7.63* | 106.0
O=C1/C(=C/c2ccncc2)CCC/C1=C\c1ccncc1 | -22.9 | · | 89.7* | i | 106.0
COc1cc(C)nc(N2CCCC(C(=O)Nc3cc(Cl)ccc3OC)C2)n1 (stereo unspecified) | -3.1 | 25* | -2.4 | i | 90.0
Cc1ccc(Oc2ccccc2/C=C2\SC(=O)N(C)C2=O)cc1 | -15.2 | i | -1.1 | i | 74.0*
O=C(c1ccc(CS(=O)(=O)c2ccc(Br)cc2)o1)N1CCN(c2ccccn2)CC1 | -0.9 | i | 0.6 | -7.84* | 101.0
CSc1nnc(N2C(=O)C(O)=C(C(=O)c3ccc(C)o3)C2c2ccc(C)cc2)s1 (stereo unspecified) | 4.8 | i | -0.6 | -4.8* | 106.0
CC(C)n1nnnc1C1c2ccccc2C(=O)N1CCCn1ccnc1 (stereo unspecified) | · | · | -0.1 | · | 347.0

Screening data deposited in PubChem by several laboratories.
